# According to PubChem BioAssay (Tox21):
# Several values for one entry are separate records, joined by “and”; a condition that tells them apart may be missing. Equal values may be shown once. Results filed as inconclusive are left out. Entries that show only a call come without a potency. More than one record can exist for a structure, and the calls need not agree. Activity calls are given as the source filed them. Unless noted, calls come from the whole dose curve; as a rule, active = well fitted curve in the direction sought with a large enough effect in the repeat runs; inconclusive = weak or mixed curves; inactive = no such curve, though single readings can be large; an effect the other way counts as inactive or inconclusive.
# Key:
# [1] = qHTS assay for small molecule agonists of the p53 signaling pathway (AID 651631; calls by dose curve; note: nearly all actives have a fitted effect of over 15% in size)
# In short: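 HCT-116 cells carrying a beta-lactamase reporter under p53 response elements were dosed with compound for 16 h at 37 °C. LiveBLAzer B/G FRET substrate was then added for 2 h at room temperature, and fluorescence intensity was read to detect pathway agonism.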
# [2] = qHTS assay for small molecules that induce genotoxicity in human embryonic kidney cells expressing luciferase-tagged ATAD5 (AID 651632); note: nearly all actives have a fitted effect of over 15% in size
# In short: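 Test compounds were delivered by pin tool onto HEK293T reporter cells (2,000/well) expressing ATAD5 fused to luciferase. After 16 hr at 37C, 5% CO2, Amplite was added for 30 min at room temperature and luminescence was measured.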
# [3] = qHTS assay for small molecules that induce genotoxicity in human embryonic kidney cells expressing luciferase-tagged ATAD5 - cell viability (AID 651634; calls by dose curve; note: nearly all actives have a fitted effect of over 25% in size)
# In short: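 Quantitative high-throughput format. HEK293T cells expressing ATAD5 fused to luciferase were plated at 2,000 cells/well and treated 15.5 hr with compound versus DMSO. Viability was determined by fluorescent live-cell protease substrate, 30 min at 37C.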
# [4] = qHTS assay for small molecule disruptors of the mitochondrial membrane potential - cell viability (AID 720634; calls by dose curve; note: nearly all actives have a fitted effect of over 20% in size; note: potency is the fitted concentration of half-maximal effect)
# In short: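 Same-well counter-screen: following the MMP dye addition, CellTiter-Glo was added to 1 hr compound-treated HepG2 cells and luminescence read after 30 min at room temperature.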
# [5] = qHTS assay for small molecule disruptors of the mitochondrial membrane potential (AID 720635); note: potency is the fitted concentration of half-maximal effect
# In short: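 HepG2 cells (2,000/well) attached overnight at 37C, then took compound for 1 hr at 37C, 5% CO2. Mito-MPS dye was added for 30 min; fluorescence was read at 490/535 nm (monomers) and 540/590 nm (aggregates).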
# [6] = qHTS assay to test for compound auto fluorescence at 535 nm (green) in HepG2 cells (AID 720675)
# [7] = qHTS assay to test for compound auto fluorescence at 460 nm (blue) in HEK293 cells (AID 720678)
# In short: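 Cells were seeded and left to adhere for 4-5 hr at 37C. Compounds were then pin-transferred. After an overnight incubation at 37C under 5% CO2, intrinsic fluorescence at 405/460 nm was measured and referenced to triamterene.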
# [8] = qHTS assay to test for compound auto fluorescence at 590 nm (red) in HEK293 cells (AID 720679)
# In short: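 Each well held 2,000 HEK293 cells in medium containing 10% dialyzed FBS. Following 4-5 hr attachment at 37C, 23 nL test compound or DMSO was added; plates sat overnight, and red fluorescence (540/590nm) was recorded.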
# [9] = qHTS assay to test for compound auto fluorescence at 535 nm (green) in HEK293 cells (AID 720680)
# [10] = qHTS assay to test for compound auto fluorescence at 460 nm (blue) in HEK293 cell free culture (AID 720681); note: potency is the fitted concentration of half-maximal effect
# In short: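 Test compounds were pinned into cell-free culture medium (DMEM with 10% FBS) and fluorescence was read directly at Ex/Em 405/460 nm. Signals were expressed as fluorescence equivalents of triamterene, with DMSO vehicle as control.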
# [11] = qHTS assay to test for compound auto fluorescence at 535 nm (green) in HEK293 cell free culture (AID 720682)
# In short: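 Green-label autofluorescence (485 nm excitation, 535 nm emission) measured on compound added to cell-free culture medium (DMEM, 10% FBS). Output is expressed relative to fluorescein.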
# [12] = qHTS assay to test for compound auto fluorescence at 590 nm (red) in HEK293 cell free culture (AID 720683)
# In short: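 Tox21 10K library compounds were pinned into cell-free DMEM with 10% FBS and fluorescence was read at excitation 540 nm. Activity is expressed as Rose Bengal sodium equivalency.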
# [13] = qHTS assay to test for compound auto fluorescence at 590 nm (red) in HepG2 cell free culture (AID 720684)
# In short: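 Readout: intrinsic compound fluorescence at 590 nm emission after 540 nm excitation, scaled to Rose Bengal sodium. Matrix was cell-free MEM with 10% FBS; DMSO vehicle wells served as control.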
# [14] = qHTS assay to test for compound auto fluorescence at 460 nm (blue) in HepG2 cell free culture (AID 720685); note: potency is the fitted concentration of half-maximal effect
# In short: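 Cell-free plates of MEM plus 10% FBS received 23 nL compound or DMSO vehicle; blue-channel (405/460 nm) intensity scored against triamterene as reference fluorophore.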
# [15] = qHTS assay to test for compound auto fluorescence at 535 nm (green) in HepG2 cell free culture (AID 720686)
# [16] = target: Glucocorticoid receptor (Homo sapiens) (UniProt P04150); assay: qHTS assay to identify small molecule agonists of the glucocorticoid receptor (GR) signaling pathway (AID 720691; active = well fitted activation curve with a large enough effect in the signal ratio in the repeat runs, not every such curve was filed as active; the % refers to the signal ratio)
# Glucocorticoid receptor (Homo sapiens), sequence (P04150 whole entry, looked up): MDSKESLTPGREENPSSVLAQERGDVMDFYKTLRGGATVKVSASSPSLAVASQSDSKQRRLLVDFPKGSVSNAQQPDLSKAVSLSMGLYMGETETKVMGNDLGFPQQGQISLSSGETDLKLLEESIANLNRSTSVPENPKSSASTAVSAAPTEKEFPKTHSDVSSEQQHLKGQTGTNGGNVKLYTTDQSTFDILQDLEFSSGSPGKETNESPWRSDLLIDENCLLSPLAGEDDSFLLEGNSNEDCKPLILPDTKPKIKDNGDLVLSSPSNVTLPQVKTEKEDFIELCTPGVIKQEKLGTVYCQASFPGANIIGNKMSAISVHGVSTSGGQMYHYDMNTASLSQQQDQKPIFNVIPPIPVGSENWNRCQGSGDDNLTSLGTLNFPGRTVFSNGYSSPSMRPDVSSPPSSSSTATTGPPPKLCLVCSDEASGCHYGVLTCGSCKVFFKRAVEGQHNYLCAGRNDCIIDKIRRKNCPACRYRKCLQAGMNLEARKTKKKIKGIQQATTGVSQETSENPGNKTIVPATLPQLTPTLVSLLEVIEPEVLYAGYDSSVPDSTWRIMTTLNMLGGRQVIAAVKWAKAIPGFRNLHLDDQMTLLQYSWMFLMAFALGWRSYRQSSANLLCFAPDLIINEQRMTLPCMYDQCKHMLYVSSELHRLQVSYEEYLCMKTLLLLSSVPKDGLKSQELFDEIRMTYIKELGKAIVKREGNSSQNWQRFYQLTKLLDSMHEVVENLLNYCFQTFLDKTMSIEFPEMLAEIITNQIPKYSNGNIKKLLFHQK
# In short: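 A HeLa cervical cancer line expressing GR and a glucocorticoid response element-driven beta-lactamase gene is treated with compounds for 18 h; LiveBLAzer B/G FRET substrate is then applied and fluorescence read.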
# [17] = target: Glucocorticoid receptor (Homo sapiens) (UniProt P04150); assay: qHTS assay to identify small molecule antagonists of the glucocorticoid receptor (GR) signaling pathway (AID 720692; active = well fitted inhibition curve with a large enough effect in the signal ratio in the repeat runs, not every such curve was filed as active; the % refers to the signal ratio; note: potency is the fitted concentration of half-maximal effect)
# In short: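 GRE-bla HeLa line, dex-stimulated (5 nM final). Compound exposure 18 h, 37 C. Beta-lactamase FRET read after 2 h RT substrate.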
# [18] = qHTS assay for small molecule agonists of the p53 signaling pathway - cell viability (AID 651633; calls by dose curve; note: nearly all actives have a fitted effect of over 30% in size; note: potency is the fitted concentration of half-maximal effect)
# In short: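 p53RE-bla cells, seeded at 4,000 per well and rested 5 h at 37 C/5% CO2, received compounds in DMSO for 16 h at 37 C. CellTiter-Glo was then added, and luminescence was read after 30 min at room temperature to gauge cytotoxicity.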
# [19] = qHTS assay to test for compound auto fluorescence at 590 nm (red) in HepG2 cells (AID 720674)
# In short: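 Rose Bengal sodium served as the red fluorophore standard. HepG2 monolayers (overnight attachment, MEM with 10% FBS) were exposed to test compounds for 1 hr at 37 C and read at Ex 540/Em 590 nm.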
# [20] = qHTS assay to test for compound auto fluorescence at 460 nm (blue) in HepG2 cells (AID 720687); note: potency is the fitted concentration of half-maximal effect
# In short: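 Cells (2,000/well in MEM with 10% FBS) attached overnight at 37 C, then were exposed to compound or DMSO for 1 hr at 37 C, 5% CO2. Fluorescence read at Ex/Em 405/460 nm, expressed as triamterene-equivalent signal.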
# Tags give direction and shape of the fitted curve or compound fluorescence and quenching.
structure (smiles),measurement,setting,value
COc1cc(C(=O)NCCCCCC(=O)O)cc(OC)c1OC,Potency,[1],inactive
same,Potency,[2],inactive
same,Potency,[3],inactive
same,Potency,[4],inactive
same,Potency,[5],inactive
same,outcome,[6],inactive
same,Potency,[7],inactive
same,outcome,[8],inactive
same,outcome,[9],inactive
same,Potency,[10],inactive
same,outcome,[11],inactive
same,outcome,[12],inactive
same,outcome,[13],inactive
same,Potency,[14],inactive
same,outcome,[15],inactive
same,Potency,[16],inactive
same,Potency,[17],inactive
COc1ccccc1NC(=O)c1cc2ccccc2cc1O,Potency,[2],inactive
same,Potency,[18],54.5 µM (active)
same,Potency,[3],inactive
same,Potency,[4],7.7 µM (active)
same,outcome,[19],inactive
same,outcome,[6],inactive
same,outcome,[8],inactive
same,outcome,[9],inactive
same,Potency,[10],44.7 µM (active)
same,outcome,[11],inactive
same,outcome,[12],inactive
same,outcome,[13],inactive
same,Potency,[14],39.8 µM [fluorescent] (active)
same,outcome,[15],inactive
same,Potency,[20],39.8 µM [fluorescent] (active)
same,Potency,[16],inactive
same,Potency,[17],38.9 µM (active)
CN1CCCC(CC2c3ccccc3Sc3ccccc32)C1 (stereo unspecified),Potency,[2],inactive
same,Potency,[18],inactive
same,Potency,[3],inactive
same,Potency,[4],inactive
same,"fluorescence, relative to Rose Bengal",[19],0.272% [at 18.6 µM] (inactive)
same,"fluorescence, % of fluorescein control",[6],-0.0795% [at 18.6 µM] (inactive)
same,"fluorescence, % of fluorescent control",[8],-0.0119% [at 18.6 µM] (inactive)
same,"fluorescence, % of fluorescein",[9],0.0892% [at 18.6 µM] (inactive)
same,"fluorescence, % of fluorescent control",[10],-0.0216% [at 18.6 µM] (inactive)
same,activity change,[11],0.123% [at 18.6 µM] (inactive)
same,"fluorescence, % of fluorescent control",[12],0.0507% [at 18.6 µM] (inactive)
same,"fluorescence, % of Rose Bengal",[13],-0.0495% [at 18.6 µM] (inactive)
same,"fluorescence, % of fluorescent control",[14],0.14% [at 18.6 µM] (inactive)
same,"fluorescence, % of fluorescein control",[15],-0.006% [at 18.6 µM] (inactive)
same,"fluorescence, % of fluorescent control",[20],0.049% [at 18.6 µM] (inactive)
same,Potency,[16],inactive
CC(=O)c1ccc([N+](=O)[O-])cc1,Potency,[2],inactive
same,Potency,[18],inactive
same,Potency,[3],inactive
same,Potency,[4],inactive
same,outcome,[19],inactive
same,outcome,[6],inactive
same,Potency,[7],inactive
same,outcome,[8],inactive
same,outcome,[9],inactive
same,Potency,[10],inactive
same,outcome,[11],inactive
same,outcome,[12],inactive
same,Potency,[14],inactive
same,outcome,[15],inactive
same,Potency,[20],inactive
same,Potency,[16],inactive
C[C@]12CC[C@@H]3c4ccc(O)cc4CC[C@H]3[C@@H]1CC[C@@H]2OC(=O)CCC1CCCC1,Potency,[2],inactive
same,Potency,[18],inactive
same,Potency,[3],inactive
same,Potency,[4],inactive and 61.1 µM (active)
same,Potency,[5],17.2 µM (active)
same,outcome,[19],inactive
same,outcome,[6],inactive
same,Potency,[7],inactive
same,outcome,[8],inactive
same,outcome,[9],inactive
same,Potency,[10],inactive
same,outcome,[11],inactive
same,outcome,[12],inactive
same,Potency,[14],inactive
same,outcome,[15],inactive
same,Potency,[20],inactive
same,Potency,[17],10.7 µM (active) and 8.49 µM (active)
CCC(C)(C)OC,Potency,[2],inactive
same,Potency,[18],inactive
same,Potency,[3],inactive
same,Potency,[4],inactive
same,Potency,[5],inactive
same,outcome,[19],inactive
same,outcome,[6],inactive
same,Potency,[7],inactive
same,outcome,[8],inactive
same,outcome,[9],inactive
same,Potency,[10],inactive
same,outcome,[11],inactive
same,outcome,[12],inactive
same,outcome,[13],inactive
same,Potency,[14],inactive
same,outcome,[15],inactive
same,Potency,[20],inactive
same,Potency,[16],inactive
same,Potency,[17],inactive
COC(=O)CCS,Potency,[2],inactive
same,Potency,[18],inactive
same,Potency,[3],inactive
same,Potency,[4],inactive
same,Potency,[5],inactive
same,outcome,[19],inactive
same,outcome,[6],inactive
same,Potency,[7],inactive
same,outcome,[8],inactive
same,outcome,[9],inactive
same,Potency,[10],inactive
same,outcome,[11],inactive
same,outcome,[12],inactive
same,outcome,[13],inactive
same,outcome,[15],inactive
same,Potency,[20],inactive
same,Potency,[16],inactive
CC(CN(C)C)C(C)(O)Cc1ccc(Cl)cc1 (stereo unspecified),Potency,[2],inactive
same,Potency,[18],inactive
same,Potency,[3],inactive
same,Potency,[4],inactive
same,outcome,[19],inactive
same,outcome,[6],inactive
same,Potency,[7],inactive
same,outcome,[8],inactive
same,outcome,[9],inactive
same,Potency,[10],inactive
same,outcome,[11],inactive
same,outcome,[12],inactive
same,outcome,[13],inactive
same,Potency,[14],inactive
same,outcome,[15],inactive
CC(C)c1nc(CN(C)C(=O)N[C@H](C(=O)N[C@@H](Cc2ccccc2)C[C@H](O)[C@H](Cc2ccccc2)NC(=O)OCc2cncs2)C(C)C)cs1,Potency,[2],inactive
same,Potency,[18],inactive
same,Potency,[3],inactive
same,Potency,[4],inactive
same,outcome,[19],inactive
same,outcome,[6],inactive
same,Potency,[7],inactive
same,outcome,[8],inactive
same,outcome,[9],inactive
same,Potency,[10],inactive
same,outcome,[11],inactive
same,outcome,[12],inactive
same,outcome,[13],inactive
same,Potency,[14],inactive
same,outcome,[15],inactive
same,Potency,[20],inactive
same,Potency,[16],inactive
